Screening data deposited in PubChem by several laboratories.
This is a sample that favours compounds with a hit; in the whole collection about 1.6% have one here.
S1P4 agonist – S1P4 receptor agonists, primary screen, cell-based. actives 0.35% (n = 220,000). activation, % at 4.98 µM. S1P4-expressing cell line, agonist reporter assay. AID 1509, 2009. Sphingosine 1-phosphate receptor 4 (Homo sapiens), O95977; in the data active = activation above about 11%
Target sequence (O95977 whole entry, looked up): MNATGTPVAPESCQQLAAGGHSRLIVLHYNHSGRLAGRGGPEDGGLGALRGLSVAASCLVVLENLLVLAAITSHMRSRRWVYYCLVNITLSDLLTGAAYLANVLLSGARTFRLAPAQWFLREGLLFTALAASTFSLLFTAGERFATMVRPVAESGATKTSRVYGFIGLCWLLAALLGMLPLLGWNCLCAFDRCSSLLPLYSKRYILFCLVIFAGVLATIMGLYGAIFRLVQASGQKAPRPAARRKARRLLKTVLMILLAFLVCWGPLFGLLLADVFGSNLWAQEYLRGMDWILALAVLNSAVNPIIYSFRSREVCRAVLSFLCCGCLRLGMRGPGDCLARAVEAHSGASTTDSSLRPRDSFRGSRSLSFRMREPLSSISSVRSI
S1P4 antagonist – S1P4 receptor antagonists, primary screen, cell-based; Sphingosine 1-phosphate receptor 4 (Homo sapiens), O95977; S1P4-expressing cells, antagonist mode, reporter read-out; inhibition, % at 4.98 µM; actives 0.26% (n = 220,000); AID 1510, 2009; in the data active = inhibition above about 29%
DTT redox prof – compounds producing H2O2 with reducing agent – biochemical, NIH compound library profiling, artefact control for MLSCN library redox annotation, primary screen; DTT-dependent redox cycling H2O2, phenol red/HRP absorbance; 100% = 100 µM peroxide control, 0% = buffer; activation, % at 10 µM; actives 0.03% (n = 200,000); AID 878, 2007;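 active = activation of at least 50% relative to the plate's high and low controls in the primary single-dose screen; inactive = activation below 50%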;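 also: compound incubated with DTT at 0.8 mM final as the reducing agent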
Arbovirus inh – antivirals against arbovirus infection, primary screen, cell-based, full library, 10K replicate subset | arbovirus infection cell-based antiviral screen | AID 1251, 2008 | inhibition, % at 10 µM | actives 0.37% (n = 200,000); in the data active = inhibition above about 30%
p97 ATPase inh – inhibitors of human p97 ATPase, primary screen, biochemical | actives 0.42% (n = 220,000) | Transitional endoplasmic reticulum ATPase (Homo sapiens), P55072 | recombinant p97 ATPase, Kinase-Glo ATP luminescence, 3 h | inhibition, % at 8 µM; in the data active = inhibition above about 15%
S1P3 antag – S1P3 receptor antagonists, primary screen, cell-based. CHO S1P3 NFAT-BLA reporter, FRET fluorescence, antagonist mode. inhibition, % at 4.98 µM. AID 485, 2006. actives 0.27% (n = 170,000);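 active = inhibition above the plate cutoff, the mean inhibition of test wells on that plate plus 3 SD, cut at about 28% in these data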;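 also: cells challenged with S1P at its EC80 of 0.8 µM; blue over green emission ratio from cleaved BLA substrate after 4 h stimulation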
S1P4 antag conf – S1P4 receptor antagonists, human, confirmation, cell-based. inhibition, % at 4.98 µM. shares compounds with S1P4 antagonist. actives 71% (n = 520). S1P4-expressing cell line, antagonist mode, reporter read-out. AID 1524, 2009; in the data active = inhibition above about 30%
S1P1 antagonist – S1P1 receptor antagonists, human, counter-screen for S1P4 antagonist project, cell-based | cell-based S1P1 antagonist counterscreen, inhibition | actives 37% (n = 520) | inhibition, % at 4.98 µM | shares compounds with S1P4 antagonist; in the data active = inhibition above about 40%;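 also: receptor stimulated with S1P near its EC80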
Hits are given with their value.

What do the screens show for `COc1cc2c(cc1/C=C/[N+](=O)[O-])OCO2`?
S1P4 agonist: inactive; S1P4 antagonist: 41; DTT redox prof: inactive; Arbovirus inh: inactive; p97 ATPase inh: inactive; S1P3 antag: inactive; S1P4 antag conf: 87; S1P1 antagonist: inactive

Results for CC1(C)C[C@H]2C=C(C=O)[C@]3(C=O)C[C@]3(C)[C@H]2C1 ?
S1P4 agonist: inactive; S1P4 antagonist: 70.2; DTT redox prof: inactive; Arbovirus inh: inactive; p97 ATPase inh: inactive; S1P3 antag: inactive; S1P4 antag conf: 114.8; S1P1 antagonist: 117.7

How did CC(=NCc1cccnc1)c1c(O)n(-c2ccccc2C)c(=O)[nH]c1=O do in these assays?
S1P4 agonist: inactive; S1P4 antagonist: inactive; DTT redox prof: inactive; Arbovirus inh: inactive; p97 ATPase inh: inactive

What do the screens show for `COc1ccc(Oc2cc(NC(=O)c3nn(C)cc3[N+](=O)[O-])cc([N+](=O)[O-])c2)cc1`?
S1P4 agonist: inactive; S1P4 antagonist: 86; DTT redox prof: inactive; Arbovirus inh: inactive; p97 ATPase inh: inactive; S1P4 antag conf: 108; S1P1 antagonist: inactive

What do the screens show for `Cc1ccc(-c2nc3ccccc3c(=O)n2-c2ccccn2)cc1`?
S1P4 agonist: inactive; S1P4 antagonist: inactive; DTT redox prof: inactive; Arbovirus inh: inactive; p97 ATPase inh: inactive; S1P3 antag: inactive
